# Measured values from PMC11006913.
# Residue numbers refer to the chain shown, from its start.
# Experiments:
# Test in all cases: PBM; 200 nM protein, PBS
# Conditions in all cases: dsDNA, one strand shown
# CRX [1] = target: CRX (Homo sapiens, UniProt O43186 26-111)
# HOXC9 [2] = target: HOXC9 (Homo sapiens, UniProt P31274 178-260, K195R)
# CRX [3] = target: CRX (Homo sapiens, UniProt O43186 26-111, E42D)
# HOXC9 [4] = target: HOXC9 (Homo sapiens, UniProt P31274 178-260)
# ALX1 [5] = target: ALX1 (Homo sapiens, UniProt Q15699 118-204, L144V)
# Chain of ALX1 (Homo sapiens, UniProt Q15699 118-204, L144V) (Q15699 118-204 L144V): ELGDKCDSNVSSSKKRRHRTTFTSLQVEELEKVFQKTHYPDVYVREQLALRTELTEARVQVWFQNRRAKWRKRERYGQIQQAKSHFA
# HOXC9 [6] = target: HOXC9 (Homo sapiens, UniProt P31274 178-260, R193K)
# Chain of HOXC9 (Homo sapiens, UniProt P31274 178-260, R193K) (P31274 178-260 R193K): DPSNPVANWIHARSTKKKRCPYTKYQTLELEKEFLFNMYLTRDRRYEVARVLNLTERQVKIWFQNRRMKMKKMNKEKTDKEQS
# ALX1 [7] = target: ALX1 (Homo sapiens, UniProt Q15699 118-204, L144R)
# Chain of ALX1 (Homo sapiens, UniProt Q15699 118-204, L144R) (Q15699 118-204 L144R): as the sequence (Q15699 118-204 L144V) above, with V27R counted along it
# HOXC9 [8] = target: HOXC9 (Homo sapiens, UniProt P31274 178-260, R222W)
# Chain of HOXC9 (Homo sapiens, UniProt P31274 178-260, R222W) (P31274 178-260 R222W): as the sequence (P31274 178-260 R193K) above, with K16R, R45W counted along it
# CRX [9] = target: CRX (Homo sapiens, UniProt O43186 26-111, R41L)
# Chain of CRX (Homo sapiens, UniProt O43186 26-111, R41L) (O43186 26-111 R41L): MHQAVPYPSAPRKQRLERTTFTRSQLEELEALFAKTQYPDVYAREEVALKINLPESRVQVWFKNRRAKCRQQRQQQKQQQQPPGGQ
# ALX1 [10] = target: ALX1 (Homo sapiens, UniProt Q15699 118-204)
# Chain of ALX1 (Homo sapiens, UniProt Q15699 118-204) (Q15699 118-204): as the sequence (Q15699 118-204 L144V) above, with V27L counted along it
# HOXB9 [11] = target: HOXB9 (Homo sapiens, UniProt P17482 171-250, T197M)
# Chain of HOXB9 (Homo sapiens, UniProt P17482 171-250, T197M) (P17482 171-250 T197M): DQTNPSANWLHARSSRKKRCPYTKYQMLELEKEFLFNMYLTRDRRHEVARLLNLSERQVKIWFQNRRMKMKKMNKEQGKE
# SIX6 [12] = target: T1, SIX6 (Homo sapiens, UniProt O95475 114-200, L167I)
# T1 sequence: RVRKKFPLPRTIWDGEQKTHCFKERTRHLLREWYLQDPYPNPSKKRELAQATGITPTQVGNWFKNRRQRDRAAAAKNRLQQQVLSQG
# SIX6 [13] = target: T2, SIX6 (Homo sapiens, UniProt O95475 114-200, L143V)
# T2 sequence: T1 sequence with L30V, I54L
# ALX4 [14] = target: ALX4 (Homo sapiens, UniProt Q9H161 200-286)
# Chain of ALX4 (Homo sapiens, UniProt Q9H161 200-286) (Q9H161 200-286): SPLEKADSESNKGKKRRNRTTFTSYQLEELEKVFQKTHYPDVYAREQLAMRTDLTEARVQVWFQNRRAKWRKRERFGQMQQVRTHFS
# SIX6 [15] = target: T3, SIX6 (Homo sapiens, UniProt O95475 114-200, H141N)
# T3 sequence: T1 sequence with H28N, I54L
# SIX6 [16] = target: T4, SIX6 (Homo sapiens, UniProt O95475 114-200, T165P)
# T4 sequence: T1 sequence with T52P, I54L
# SIX6 [17] = target: T5, SIX6 (Homo sapiens, UniProt O95475 114-200, L167M)
# T5 sequence: T1 sequence with I54M
# SIX6 [18] = target: T6, SIX6 (Homo sapiens, UniProt O95475 114-200, L143M)
# T6 sequence: T1 sequence with L30M, I54L
# SIX6 [19] = target: T7, SIX6 (Homo sapiens, UniProt O95475 114-200, L143I)
# T7 sequence: T1 sequence with L30I, I54L
# ALX4 [20] = target: ALX4 (Homo sapiens, UniProt Q9H161 200-286, Q225E)
# Chain of ALX4 (Homo sapiens, UniProt Q9H161 200-286, Q225E) (Q9H161 200-286 Q225E): as the sequence (Q9H161 200-286) above, with Q26E counted along it
# SIX6 [21] = target: T8, SIX6 (Homo sapiens, UniProt O95475 114-200, T165G)
# T8 sequence: T1 sequence with T52G, I54L
# HOXA2 [22] = target: HOXA2 (Homo sapiens, UniProt O43364 129-215, R185T)
# Chain of HOXA2 (Homo sapiens, UniProt O43364 129-215, R185T) (O43364 129-215 R185T): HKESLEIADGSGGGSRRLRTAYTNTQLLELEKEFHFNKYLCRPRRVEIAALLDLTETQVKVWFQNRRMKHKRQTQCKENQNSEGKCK
# HOXB9 [23] = target: HOXB9 (Homo sapiens, UniProt P17482 171-250)
# Chain of HOXB9 (Homo sapiens, UniProt P17482 171-250) (P17482 171-250): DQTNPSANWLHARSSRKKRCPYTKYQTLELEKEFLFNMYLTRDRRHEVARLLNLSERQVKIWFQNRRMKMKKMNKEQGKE
# SIX6 [24] = target: T9, SIX6 (Homo sapiens, UniProt O95475 114-200, T139Q)
# T9 sequence: T1 sequence with T26Q, I54L
# SIX6 [25] = target: T10, SIX6 (Homo sapiens, UniProt O95475 114-200, T165A)
# T10 sequence: T1 sequence with T52A, I54L
# HOXA2 [26] = target: HOXA2 (Homo sapiens, UniProt O43364 129-215, R185K)
# Chain of HOXA2 (Homo sapiens, UniProt O43364 129-215, R185K) (O43364 129-215 R185K): as the sequence (O43364 129-215 R185T) above, with T57K counted along it
# SIX6 [27] = target: T11, SIX6 (Homo sapiens, UniProt O95475 114-200, L167V)
# T11 sequence: T1 sequence with I54V
# SIX6 [28] = target: T12, SIX6 (Homo sapiens, UniProt O95475 114-200)
# T12 sequence: T1 sequence with I54L
# SIX6 [29] = target: T13, SIX6 (Homo sapiens, UniProt O95475 114-200, T165I)
# T13 sequence: T1 sequence with T52I, I54L
# HOXB9 [30] = target: HOXB9 (Homo sapiens, UniProt P17482 171-250, R186Q)
# Chain of HOXB9 (Homo sapiens, UniProt P17482 171-250, R186Q) (P17482 171-250 R186Q): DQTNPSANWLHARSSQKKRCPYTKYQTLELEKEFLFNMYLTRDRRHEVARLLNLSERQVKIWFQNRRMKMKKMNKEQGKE
# HOXA2 [31] = target: HOXA2 (Homo sapiens, UniProt O43364 129-215, Y150S)
# Chain of HOXA2 (Homo sapiens, UniProt O43364 129-215, Y150S) (O43364 129-215 Y150S): as the sequence (O43364 129-215 R185T) above, with Y22S, T57R counted along it
# HOXA2 [32] = target: HOXA2 (Homo sapiens, UniProt O43364 129-215)
# Chain of HOXA2 (Homo sapiens, UniProt O43364 129-215) (O43364 129-215): as the sequence (O43364 129-215 R185T) above, with T57R counted along it
# HOXA7 [33] = target: HOXA7 (Homo sapiens, UniProt P31268 116-202)
# Chain of HOXA7 (Homo sapiens, UniProt P31268 116-202) (P31268 116-202): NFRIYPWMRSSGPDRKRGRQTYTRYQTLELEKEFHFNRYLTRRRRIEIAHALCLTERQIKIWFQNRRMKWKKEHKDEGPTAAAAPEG
# HOXC10 [34] = target: HOXC10 (Homo sapiens, UniProt Q9NYD6 254-340)
# Chain of HOXC10 (Homo sapiens, UniProt Q9NYD6 254-340) (Q9NYD6 254-340): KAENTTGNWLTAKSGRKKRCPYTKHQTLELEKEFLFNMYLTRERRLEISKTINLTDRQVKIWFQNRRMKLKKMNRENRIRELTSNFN
# HOXD13 [35] = target: HOXD13 (Homo sapiens, UniProt P35453 263-343, T313R)
# Chain of HOXD13 (Homo sapiens, UniProt P35453 263-343, T313R) (P35453 263-343 T313R): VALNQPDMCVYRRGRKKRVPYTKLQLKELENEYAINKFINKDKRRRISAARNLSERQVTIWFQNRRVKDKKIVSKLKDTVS
# HOXD13 [36] = target: HOXD13 (Homo sapiens, UniProt P35453 263-343)
# Chain of HOXD13 (Homo sapiens, UniProt P35453 263-343) (P35453 263-343): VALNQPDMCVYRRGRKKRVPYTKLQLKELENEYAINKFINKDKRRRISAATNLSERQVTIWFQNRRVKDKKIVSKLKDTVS
# HOXC10 [37] = target: HOXC10 (Homo sapiens, UniProt Q9NYD6 254-340, K271E)
# Chain of HOXC10 (Homo sapiens, UniProt Q9NYD6 254-340, K271E) (Q9NYD6 254-340 K271E): as the sequence (Q9NYD6 254-340) above, with K18E counted along it
# HOXD13 [38] = target: HOXD13 (Homo sapiens, UniProt P35453 263-343, T313A)
# Chain of HOXD13 (Homo sapiens, UniProt P35453 263-343, T313A) (P35453 263-343 T313A): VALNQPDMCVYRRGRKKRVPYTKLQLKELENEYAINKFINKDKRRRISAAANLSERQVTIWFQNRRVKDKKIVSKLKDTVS
# HOXA7 [39] = target: HOXA7 (Homo sapiens, UniProt P31268 116-202, W177C)
# Chain of HOXA7 (Homo sapiens, UniProt P31268 116-202, W177C) (P31268 116-202 W177C): as the sequence (P31268 116-202) above, with W62C counted along it
# Chain of CRX (Homo sapiens, UniProt O43186 26-111) (O43186 26-111): as the sequence (O43186 26-111 R41L) above, with L16R counted along it
# Chain of CRX (Homo sapiens, UniProt O43186 26-111, E42D) (O43186 26-111 E42D): as the sequence (O43186 26-111 R41L) above, with L16R, E17D counted along it
# Chain of HOXC9 (Homo sapiens, UniProt P31274 178-260) (P31274 178-260): as the sequence (P31274 178-260 R193K) above, with K16R counted along it
# Chain of HOXC9 (Homo sapiens, UniProt P31274 178-260, K195R) (P31274 178-260 K195R): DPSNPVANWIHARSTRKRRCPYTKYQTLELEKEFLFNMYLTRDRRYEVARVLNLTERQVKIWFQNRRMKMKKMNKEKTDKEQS
sequence,measurement,setting,value
GACGCGTC,binding signal,CRX [1],"8.63 upbm affinity estimate (log intensity, higher = more binding, comparable within an allelic series)"
same,binding signal,HOXC9 [2],"9.76 upbm affinity estimate (log intensity, higher = more binding, comparable within an allelic series)"
same,binding signal,CRX [3],"8.54 upbm affinity estimate (log intensity, higher = more binding, comparable within an allelic series)"
same,binding signal,HOXC9 [4],"9.79 upbm affinity estimate (log intensity, higher = more binding, comparable within an allelic series)"
same,binding signal,ALX1 [5],"6.58 upbm affinity estimate (log intensity, higher = more binding, comparable within an allelic series)"
same,binding signal,HOXC9 [6],"9.46 upbm affinity estimate (log intensity, higher = more binding, comparable within an allelic series)"
same,binding signal,ALX1 [7],"6.43 upbm affinity estimate (log intensity, higher = more binding, comparable within an allelic series)"
same,binding signal,HOXC9 [8],"9.62 upbm affinity estimate (log intensity, higher = more binding, comparable within an allelic series)"
same,binding signal,CRX [9],"8.22 upbm affinity estimate (log intensity, higher = more binding, comparable within an allelic series)"
same,binding signal,ALX1 [10],"6.73 upbm affinity estimate (log intensity, higher = more binding, comparable within an allelic series)"
GGGGCCCC,binding signal,CRX [1],"8.9 upbm affinity estimate (log intensity, higher = more binding, comparable within an allelic series)"
same,binding signal,HOXB9 [11],"8.67 upbm affinity estimate (log intensity, higher = more binding, comparable within an allelic series)"
same,binding signal,SIX6 [12],"9.09 upbm affinity estimate (log intensity, higher = more binding, comparable within an allelic series)"
same,binding signal,SIX6 [13],"8.85 upbm affinity estimate (log intensity, higher = more binding, comparable within an allelic series)"
same,binding signal,ALX4 [14],"8.29 upbm affinity estimate (log intensity, higher = more binding, comparable within an allelic series)"
same,binding signal,SIX6 [15],"9 upbm affinity estimate (log intensity, higher = more binding, comparable within an allelic series)"
same,binding signal,SIX6 [16],"8.87 upbm affinity estimate (log intensity, higher = more binding, comparable within an allelic series)"
same,binding signal,SIX6 [17],"8.88 upbm affinity estimate (log intensity, higher = more binding, comparable within an allelic series)"
same,binding signal,SIX6 [18],"8.91 upbm affinity estimate (log intensity, higher = more binding, comparable within an allelic series)"
same,binding signal,SIX6 [19],"8.93 upbm affinity estimate (log intensity, higher = more binding, comparable within an allelic series)"
same,binding signal,ALX4 [20],"8.44 upbm affinity estimate (log intensity, higher = more binding, comparable within an allelic series)"
same,binding signal,SIX6 [21],"8.95 upbm affinity estimate (log intensity, higher = more binding, comparable within an allelic series)"
same,binding signal,HOXA2 [22],"7.49 upbm affinity estimate (log intensity, higher = more binding, comparable within an allelic series)"
same,binding signal,HOXB9 [23],"8.5 upbm affinity estimate (log intensity, higher = more binding, comparable within an allelic series)"
same,binding signal,SIX6 [24],"9.06 upbm affinity estimate (log intensity, higher = more binding, comparable within an allelic series)"
same,binding signal,CRX [3],"8.69 upbm affinity estimate (log intensity, higher = more binding, comparable within an allelic series)"
same,binding signal,SIX6 [25],"9.03 upbm affinity estimate (log intensity, higher = more binding, comparable within an allelic series)"
same,binding signal,HOXA2 [26],"10.2 upbm affinity estimate (log intensity, higher = more binding, comparable within an allelic series)"
same,binding signal,SIX6 [27],"8.99 upbm affinity estimate (log intensity, higher = more binding, comparable within an allelic series)"
same,binding signal,SIX6 [28],"8.93 upbm affinity estimate (log intensity, higher = more binding, comparable within an allelic series)"
same,binding signal,SIX6 [29],"8.97 upbm affinity estimate (log intensity, higher = more binding, comparable within an allelic series)"
same,binding signal,HOXB9 [30],"8.63 upbm affinity estimate (log intensity, higher = more binding, comparable within an allelic series)"
same,binding signal,HOXA2 [31],"10.5 upbm affinity estimate (log intensity, higher = more binding, comparable within an allelic series)"
same,binding signal,CRX [9],"8.38 upbm affinity estimate (log intensity, higher = more binding, comparable within an allelic series)"
same,binding signal,HOXA2 [32],"7.38 upbm affinity estimate (log intensity, higher = more binding, comparable within an allelic series)"
ATTTATGG,binding signal,CRX [1],"10.2 upbm affinity estimate (log intensity, higher = more binding, comparable within an allelic series)"
same,binding signal,HOXB9 [11],"9.79 upbm affinity estimate (log intensity, higher = more binding, comparable within an allelic series)"
same,binding signal,HOXC9 [2],"12.7 upbm affinity estimate (log intensity, higher = more binding, comparable within an allelic series)"
same,binding signal,HOXA7 [33],"10.6 upbm affinity estimate (log intensity, higher = more binding, comparable within an allelic series)"
same,binding signal,HOXC10 [34],"12.5 upbm affinity estimate (log intensity, higher = more binding, comparable within an allelic series)"
same,binding signal,HOXB9 [23],"12.1 upbm affinity estimate (log intensity, higher = more binding, comparable within an allelic series)"
same,binding signal,CRX [3],"9.96 upbm affinity estimate (log intensity, higher = more binding, comparable within an allelic series)"
same,binding signal,HOXC9 [4],"12.9 upbm affinity estimate (log intensity, higher = more binding, comparable within an allelic series)"
same,binding signal,HOXD13 [35],"10.8 upbm affinity estimate (log intensity, higher = more binding, comparable within an allelic series)"
same,binding signal,HOXC9 [6],"12.8 upbm affinity estimate (log intensity, higher = more binding, comparable within an allelic series)"
same,binding signal,HOXD13 [36],"12.1 upbm affinity estimate (log intensity, higher = more binding, comparable within an allelic series)"
same,binding signal,HOXC10 [37],"11.7 upbm affinity estimate (log intensity, higher = more binding, comparable within an allelic series)"
same,binding signal,HOXD13 [38],"11.8 upbm affinity estimate (log intensity, higher = more binding, comparable within an allelic series)"
same,binding signal,HOXB9 [30],"11.8 upbm affinity estimate (log intensity, higher = more binding, comparable within an allelic series)"
same,binding signal,HOXC9 [8],"11.2 upbm affinity estimate (log intensity, higher = more binding, comparable within an allelic series)"
same,binding signal,HOXA7 [39],"8.83 upbm affinity estimate (log intensity, higher = more binding, comparable within an allelic series)"
same,binding signal,CRX [9],"9.82 upbm affinity estimate (log intensity, higher = more binding, comparable within an allelic series)"
